{
  "source": "PubChem BioAssay (EPA / NIEHS)",
  "key": {"[1]": {"molecular_target": "Estrogen receptor (Homo sapiens) (UniProt P03372)", "sequence (P03372 whole entry, looked up, the tested form may be a part)": "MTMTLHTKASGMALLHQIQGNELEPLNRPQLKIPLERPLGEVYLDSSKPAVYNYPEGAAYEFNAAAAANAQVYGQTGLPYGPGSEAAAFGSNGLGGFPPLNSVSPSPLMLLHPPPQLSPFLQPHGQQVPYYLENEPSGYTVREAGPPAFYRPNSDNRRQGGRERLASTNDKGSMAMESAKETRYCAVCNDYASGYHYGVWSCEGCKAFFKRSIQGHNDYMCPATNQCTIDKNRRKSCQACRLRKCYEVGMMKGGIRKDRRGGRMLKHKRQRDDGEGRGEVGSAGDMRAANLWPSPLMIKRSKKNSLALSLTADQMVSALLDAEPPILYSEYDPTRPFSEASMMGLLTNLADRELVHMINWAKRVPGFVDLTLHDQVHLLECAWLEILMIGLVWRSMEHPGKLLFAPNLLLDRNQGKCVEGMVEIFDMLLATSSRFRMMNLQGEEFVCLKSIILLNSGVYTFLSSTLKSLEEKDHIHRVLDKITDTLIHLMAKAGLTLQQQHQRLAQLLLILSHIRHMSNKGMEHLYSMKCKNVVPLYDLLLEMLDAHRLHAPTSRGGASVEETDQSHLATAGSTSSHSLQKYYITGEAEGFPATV", "test": "OT_ER_ERaERa_1440: Odyssey Thera (OT) 24-hour HEK293T Protein-Complementation Assay for Estrogen Receptor-alpha/-alpha Homodimer (AID 2283349);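 also: hits raise fluorescence above DMSO for agonists and antagonists alike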", "method_in_brief": "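Cells (HEK293T) carrying the fragment-tagged ERα LBD (aa 310-547) pair are treated with chemical for 24 hours. Nuclear and/or cytoplasmic fluorescence is then quantified on a laser scanning cytometer. Activity is scored as signal gain against DMSO.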"}, "[2]": {"molecular_target": "Estrogen receptor (Homo sapiens) (UniProt P03372)", "test": "OT_ER_ERaERa_0480: Odyssey Thera (OT) 8-hour HEK293T Protein-Complementation Assay for Estrogen Receptor-alpha/-alpha Homodimer (AID 2283351);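 also: rise in fluorescence from reassembled reporter fragments on ERα LBD homodimer in nucleus or whole cell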", "method_in_brief": "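HEK293T cells stably expressing a PCA pair of ER alpha LBD (residues 310-547) were dosed for 8 hours. The gain in fluorescence intensity, nuclear for agonists and whole-cell for antagonists, was measured by laser scanning cytometry against DMSO vehicle.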"}, "[3]": {"molecular_target": "Estrogen receptor (Homo sapiens) + Estrogen receptor beta (Homo sapiens) (UniProt P03372+Q92731)", "sequence (P03372 whole entry, looked up, the tested form may be a part)": "as above", "sequence (Q92731 whole entry, looked up, the tested form may be a part)": "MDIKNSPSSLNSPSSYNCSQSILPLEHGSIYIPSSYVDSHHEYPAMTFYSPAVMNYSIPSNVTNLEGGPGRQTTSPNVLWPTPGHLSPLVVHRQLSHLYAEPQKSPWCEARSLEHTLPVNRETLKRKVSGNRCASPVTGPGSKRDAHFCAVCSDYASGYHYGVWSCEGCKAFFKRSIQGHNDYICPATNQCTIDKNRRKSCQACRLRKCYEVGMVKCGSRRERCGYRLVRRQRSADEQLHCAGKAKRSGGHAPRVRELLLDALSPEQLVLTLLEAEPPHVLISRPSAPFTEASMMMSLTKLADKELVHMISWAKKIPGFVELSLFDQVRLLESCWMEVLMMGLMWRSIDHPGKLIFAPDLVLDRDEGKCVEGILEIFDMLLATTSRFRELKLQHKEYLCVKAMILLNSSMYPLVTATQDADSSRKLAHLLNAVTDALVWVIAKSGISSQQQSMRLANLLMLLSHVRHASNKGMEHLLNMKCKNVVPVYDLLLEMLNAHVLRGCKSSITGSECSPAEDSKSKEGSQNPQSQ", "test": "OT_ER_ERaERb_0480: Odyssey Thera (OT) 8-hour HEK293T Protein-Complementation Assay for Estrogen Receptor-alpha/-beta Heterodimer (AID 2283352)", "method_in_brief": "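HEK293T protein-fragment complementation assay of ER-alpha/ER-beta LBD heterodimerisation, read 8 h after dosing. Mean nuclear/cytoplasmic fluorescence intensity measured by laser scanning cytometry; gain of signal fitted relative to DMSO.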"}, "[4]": {"molecular_target": "Androgen Receptor/SRC-1 Co-activator, AR (gene 367) (UniProt P10275)", "sequence (P10275 whole entry, looked up)": "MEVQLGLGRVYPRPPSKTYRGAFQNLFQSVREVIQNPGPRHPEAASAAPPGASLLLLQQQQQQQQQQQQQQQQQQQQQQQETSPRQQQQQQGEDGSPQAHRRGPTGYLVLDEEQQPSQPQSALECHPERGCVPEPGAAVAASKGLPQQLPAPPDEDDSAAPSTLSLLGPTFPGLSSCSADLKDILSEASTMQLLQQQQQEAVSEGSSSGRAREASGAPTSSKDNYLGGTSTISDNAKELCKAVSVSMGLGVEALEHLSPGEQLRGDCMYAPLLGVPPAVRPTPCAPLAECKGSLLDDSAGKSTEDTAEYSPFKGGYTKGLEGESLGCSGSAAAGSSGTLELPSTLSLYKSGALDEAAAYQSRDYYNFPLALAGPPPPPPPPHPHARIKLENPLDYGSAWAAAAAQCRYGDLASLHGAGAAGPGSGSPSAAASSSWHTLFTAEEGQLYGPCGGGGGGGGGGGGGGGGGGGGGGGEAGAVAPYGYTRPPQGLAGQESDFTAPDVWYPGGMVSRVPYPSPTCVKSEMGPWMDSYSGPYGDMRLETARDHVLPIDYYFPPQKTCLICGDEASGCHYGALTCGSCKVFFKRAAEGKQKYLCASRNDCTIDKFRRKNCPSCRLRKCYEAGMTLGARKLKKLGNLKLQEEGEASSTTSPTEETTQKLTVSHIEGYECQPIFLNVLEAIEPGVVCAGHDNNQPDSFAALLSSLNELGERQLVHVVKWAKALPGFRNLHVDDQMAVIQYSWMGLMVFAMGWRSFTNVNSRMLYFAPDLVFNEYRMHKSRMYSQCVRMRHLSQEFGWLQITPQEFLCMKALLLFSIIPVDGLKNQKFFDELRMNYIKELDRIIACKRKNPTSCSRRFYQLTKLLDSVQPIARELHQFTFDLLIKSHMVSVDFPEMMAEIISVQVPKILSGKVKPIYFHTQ", "test": "OT_AR_ARSRC1_0960: Odyssey Thera (OT) 16-hour HEK293T Protein-Complementation Assay for Androgen Receptor/SRC-1 Co-activator (AID 2283353);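 also: actives raise the signal above DMSO so potency reflects increased AR and SRC-1 complex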", "method_in_brief": "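Endpoint is gain-of-signal N/C fluorescence ratio in the 488 nm channel versus DMSO, from at least 400 cells per image, measured 16 h post-dosing. Cells: HEK293T stably carrying split-Venus AR/SRC-1 complementation constructs.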"}},
  "note": "Results filed as inconclusive are left out. The source made the active and inactive calls. The calls were made as follows: active = hit-call score of the fitted dose curve at least 0.9, where 1 is the maximum; inconclusive = response in the unintended direction; inactive = score below 0.9.",
  "data": [
    {"smiles": "CC(CCO)CC(C)(C)C", "note": "(configuration not stated)", "values": [
      {"measurement": "outcome", "setting": "[1]", "value": "inactive"},
      {"measurement": "outcome", "setting": "[2]", "value": "inactive"},
      {"measurement": "outcome", "setting": "[3]", "value": "inactive"},
      {"measurement": "outcome", "setting": "[4]", "value": "inactive"}
    ]},
    {"smiles": "CC1=CCC(C(C)(C)O)CC1", "note": "(configuration not stated)", "values": [
      {"measurement": "outcome", "setting": "[1]", "value": "inactive"},
      {"measurement": "outcome", "setting": "[2]", "value": "inactive"},
      {"measurement": "outcome", "setting": "[4]", "value": "inactive"}
    ]},
    {"smiles": "FC(F)(F)c1ccc(Cl)c(Cl)c1", "values": [
      {"measurement": "AC50", "setting": "[1]", "value": "12 µM (active)"},
      {"measurement": "outcome", "setting": "[2]", "value": "inactive"},
      {"measurement": "outcome", "setting": "[3]", "value": "inactive"},
      {"measurement": "outcome", "setting": "[4]", "value": "inactive"}
    ]},
    {"smiles": "CC(=O)OC(C)(C)C", "values": [
      {"measurement": "outcome", "setting": "[1]", "value": "inactive"},
      {"measurement": "outcome", "setting": "[3]", "value": "inactive"}
    ]},
    {"smiles": "c1ccc2scnc2c1", "values": [
      {"measurement": "outcome", "setting": "[1]", "value": "inactive"},
      {"measurement": "outcome", "setting": "[3]", "value": "inactive"}
    ]},
    {"smiles": "O=C(OCc1ccccc1)c1ccccc1O", "values": [
      {"measurement": "outcome", "setting": "[1]", "value": "inactive"},
      {"measurement": "AC50", "setting": "[2]", "value": "63 µM (active)"},
      {"measurement": "AC50", "setting": "[3]", "value": "46 µM (active)"}
    ]},
    {"smiles": "CCCCC(CC)COCCO", "note": "(configuration not stated)", "values": [
      {"measurement": "outcome", "setting": "[1]", "value": "inactive"},
      {"measurement": "outcome", "setting": "[2]", "value": "inactive"},
      {"measurement": "outcome", "setting": "[3]", "value": "inactive"}
    ]},
    {"smiles": "CCCCCC1CCC(=O)O1", "note": "(configuration not stated)", "values": [
      {"measurement": "outcome", "setting": "[1]", "value": "inactive"},
      {"measurement": "outcome", "setting": "[2]", "value": "inactive"},
      {"measurement": "outcome", "setting": "[3]", "value": "inactive"}
    ]},
    {"smiles": "COC(=O)c1cccc(C(=O)OC)c1", "values": [
      {"measurement": "outcome", "setting": "[1]", "value": "inactive"},
      {"measurement": "outcome", "setting": "[2]", "value": "inactive"},
      {"measurement": "outcome", "setting": "[4]", "value": "inactive"}
    ]}
  ]
}
